According to the supplement of paper PMC9262897, “Low-cost anti-mycobacterial drug discovery using engineered E. coli” (Nature Communications, 2022):
Counter-ions that a name gives are not always drawn. ± gives the standard deviation of the averaged measurements.

Test system: E. coli TESEC Mtb Alr
Assay: growth (OD600 after 10 h); higher = more growth (less inhibition)
Conditions: compound 0.1 mM
Method: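 TESEC Mtb Alr E. coli, or the Alr+ wild-type control, in 384-well plates with Prestwick library compounds at 0.1 mM and 1% DMSO, across arabinose induction levels of 1E3 to 1E7 nM. Growth is read as OD600 after 10 h at 37 °C in triplicate biological replicates.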

[1] = arabinose 1000 nM, raw OD600 reference: median of DMSO wells 0.294, cell-free background 0.041
[2] = arabinose 10000 nM, raw OD600 reference: median of DMSO wells 0.264, cell-free background 0.041
[3] = arabinose 100000 nM, raw OD600 reference: median of DMSO wells 0.201, cell-free background 0.041
[4] = arabinose 1000000 nM, raw OD600 reference: median of DMSO wells 0.193, cell-free background 0.041
[5] = arabinose 10000000 nM, raw OD600 reference: median of DMSO wells 0.146, cell-free background 0.041

## Cc1cc(N)c2ccccc2[n+]1CCCCCCCCCC[n+]1c(C)cc(N)c2ccccc21 [Dequalinium dichloride]
[1]
  growth: 0.04803 ± 0.00032
[2]
  growth: 0.0469 ± 0.00052
[3]
  growth: 0.04963 ± 0.00015
[4]
  growth: 0.0458 ± 0.00071
[5]
  growth: 0.049 ± 0.0001

## CCN(CC)C(C)CN1c2ccccc2Sc2ccccc21 (stereo not given) [Ethopropazine hydrochloride]
[1]
  growth: 0.214 ± 0.0057
[2]
  growth: 0.271 ± 0.016
[3]
  growth: 0.172 ± 0.003
[4]
  growth: 0.135 ± 0.0087
[5]
  growth: 0.174 ± 0.0019

## CC[C@H]1OC(=O)[C@H](C)[C@@H](O[C@H]2C[C@@](C)(OC)[C@@H](O)[C@H](C)O2)[C@H](C)[C@@H](O[C@@H]2O[C@H](C)C[C@H](N(C)C)[C@H]2O)[C@](C)(O)C[C@@H](C)/C(=N\OCOCCOC)[C@H](C)[C@@H](O)[C@]1(C)O [Roxithromycin]
[1]
  growth: 0.0412 ± 0.00062
[2]
  growth: 0.04067 ± 0.00015
[3]
  growth: 0.0421 ± 0.0001
[4]
  growth: 0.04023 ± 0.00015
[5]
  growth: 0.0439 ± 0.002

## CNCC(O)c1ccc(OC(=O)C(C)(C)C)c(OC(=O)C(C)(C)C)c1 (stereo not given) [Dipivefrin hydrochloride]
[1]
  growth: 0.239 ± 0.018
[2]
  growth: 0.255 ± 0.011
[3]
  growth: 0.164 ± 0.016
[4]
  growth: 0.0939 ± 0.0013
[5]
  growth: 0.142 ± 0.004

## CC(C)(C)C(=O)OCOC(=O)[C@@H]1N2C(=O)[C@@H](NC(=O)[C@H](N)c3ccccc3)[C@H]2SC1(C)C [Pivampicillin]
[1]
  growth: 0.351 ± 0.0076
[2]
  growth: 0.285 ± 0.011
[3]
  growth: 0.298 ± 0.011
[4]
  growth: 0.207 ± 0.02
[5]
  growth: 0.203 ± 0.0048

## S=c1[nH]cnc2nc[nH]c12 [Mercaptopurine]
[1]
  growth: 0.0619 ± 0.0038
[2]
  growth: 0.0528 ± 0.0011
[3]
  growth: 0.0694 ± 0.0044
[4]
  growth: 0.0545 ± 0.0019
[5]
  growth: 0.0747 ± 0.0012

## CC(NCCc1ccc(O)cc1)C(O)c1ccc(O)cc1 (stereo not given) [Ritodrine hydrochloride]
[1]
  growth: 0.313 ± 0.011
[2]
  growth: 0.2537 ± 0.0014
[3]
  growth: 0.21 ± 0.032
[4]
  growth: 0.176 ± 0.0022
[5]
  growth: 0.144 ± 0.0063

## Cc1c(OCC(F)(F)F)ccnc1C[S+]([O-])c1nc2ccccc2[nH]1 (stereo not given) [Lansoprazole]
[1]
  growth: 0.164 ± 0.0045
[2]
  growth: 0.242 ± 0.01
[3]
  growth: 0.132 ± 0.0025
[4]
  growth: 0.094 ± 0.0041
[5]
  growth: 0.14 ± 0.0041
